Assay results from PubChem BioAssay AID1376 (SRMLSC, 2008).
The whole screen tested about 220,000 compounds, of which about 530 (0.24%) were called active. The list comes from a sample in which actives are over-represented; it also holds similar structures and randomly drawn compounds. Results with a measured potency or affinity are listed apart. Unmarked numbers belong to inactive results. No stated cut-off is given here; in the data, active means inhibition above about 13%; inconclusive means no clear call, values can overlap the other calls; inactive means below that.

target: Bifunctional protein GlmU (Mycobacterium tuberculosis (strain ATCC 25618 / H37Rv)) (UniProt P9WMN3); assay: inhibition of mycobacterial GlmU enzyme – biochemical, glucosamine-1-phosphate acetyltransferase (AID 1376);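 further: 0% = complete reaction with vehicle and 100% = reaction without substrate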; settings: M. tuberculosis GlmU acetyltransferase enzyme assay; stronger effect = higher value;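 tested at 30 µM in the primary screen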
Sequence (P9WMN3 whole entry, looked up): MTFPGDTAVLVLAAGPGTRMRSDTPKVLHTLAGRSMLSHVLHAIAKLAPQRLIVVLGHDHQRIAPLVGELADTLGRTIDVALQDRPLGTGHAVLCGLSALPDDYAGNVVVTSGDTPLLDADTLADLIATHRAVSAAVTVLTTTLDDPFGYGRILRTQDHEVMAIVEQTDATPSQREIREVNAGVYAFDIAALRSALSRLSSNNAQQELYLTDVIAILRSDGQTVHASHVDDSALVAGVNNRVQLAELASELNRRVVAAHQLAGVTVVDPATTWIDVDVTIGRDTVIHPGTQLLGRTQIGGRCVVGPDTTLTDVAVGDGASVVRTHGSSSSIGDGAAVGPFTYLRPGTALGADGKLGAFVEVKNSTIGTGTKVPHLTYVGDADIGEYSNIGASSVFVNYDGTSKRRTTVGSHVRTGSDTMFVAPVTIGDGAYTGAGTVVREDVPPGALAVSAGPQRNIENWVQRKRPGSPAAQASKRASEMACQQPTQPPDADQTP

Row | SMILES | inhibition
1 | COCc1cc(C)nc(SCC(=O)Nc2ccccc2C)c1C#N | 2.63%
2 | Cc1ccccc1NC(=S)N(CCN(C)C)C(C)c1ccco1 (stereo not given) | -1.1%
3 | NNC(=O)c1cc2sccc2s1 | 14% (active)
4 | O=C(Cn1cnc2ccccc2c1=O)N1CCN(c2ccccc2)CC1 | 5.67%
5 | CCN(C(=O)c1cc2c(=O)[nH]c3ccc(C)cc3c2s1)c1cccc(C)c1 | 0.79%
6 | CC(=O)Nc1ccc(OCC(O)CN2CCN(c3cccc(Cl)c3)CC2)cc1 (stereo not given) | -0.54%
7 | O=C(Nc1ccc(Cl)cc1C(=O)O)c1ccc2c(c1)C(=O)N(Cc1ccco1)C2=O | 13.9% (active)
8 | Cc1ccc(C(=O)NC(C)CCc2ccccc2)cc1[N+](=O)[O-] (stereo not given) | 3.64%
9 | O=C(O)c1cccc(NN=C2c3ccccc3-c3ccccc32)c1 | 1.86%
10 | CCOc1ccc(Nc2nc3ccccc3c(=O)s2)cc1 | 13.8% (active)
11 | Cc1ccc(NC(=O)CN2C(=O)S/C(=C\c3ccc(-c4cccc(C(=O)O)c4C)o3)C2=O)cc1 | 3.05%
12 | COc1ccc(COc2ccccc2C(N)=O)cc1F | 3.33%
13 | O=C(O)C(c1ccccc1)c1ccccc1 | 4.26%
14 | Cc1cccc(NC(=O)CN2C(=O)N/C(=C\c3cccn3-c3cccc(C(=O)O)c3)C2=O)c1 | -2.01%
15 | Cc1ccc(O)c(CC(C)C)n1 | 6.41%
16 | Cc1ccc(-c2ccccc2)n1-c1cccc(C(=O)O)c1 | 5.34%
17 | COc1cccc2sc(NNC(=O)C3COc4ccccc4O3)nc12 (stereo not given) | 6.49%
18 | O=c1c(C(c2ccc(Cl)cc2)c2c(O)nc3n(c2=O)CCS3)c(O)nc2n1CCS2 | 9.88%
19 | O=C1NC(=O)N(c2cccc(Cl)c2)C(=O)/C1=C\c1ccc(Sc2nc3ccccc3[nH]2)o1 | 22.4%
20 | Cc1ccc(NC(=S)N/N=C2\CC3CC=CC23)c(C)c1 (stereo not given) | 2.83%
21 | Cn1c(Cn2c(=O)sc3ccccc32)nnc1SCC(=O)N1CCc2ccccc21 | -3.8%
22 | CCCS(=O)(=O)N1CCC(C(=O)N2CCN(Cc3ccccc3)CC2)CC1 | 30.1% (active)
23 | CC(C)Oc1ccc(C2CC(=O)NC3=C2C(=O)CCC3)cc1 (stereo not given) | -5.28%
24 | COc1ccc(-n2c(SCC(=O)NCCCN3CCCC3=O)nnc2C(C)N2CCCCC2)cc1 (stereo not given) | -0.73%
25 | CN1CCN(C2=C(Cl)C(=O)N(Cc3ccccc3)C2=O)CC1 | -1.86%
26 | O=c1c2c([nH]c3ccccc13)CCCC2 | 1.46%
27 | O=C(c1ccccc1)N1CCN(c2ccc([N+](=O)[O-])c(NCc3cccnc3)c2)CC1 | -14.7%
